Consider 5 compounds from ChEMBL document CHEMBL1961873, “Compounds: GSK PKIS; Assays: Nanosyn kinase panel” (2012).

SMILES strings stand for the structures.

In experiment [1] the target is Death-associated protein kinase 1 (Homo sapiens) (UniProt P53355). Particulars: at 1 µM.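 Further: each value is a mean inhibition figure.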
Experiment [2] has as its target T1, Serine/threonine-protein kinase DCLK2 (Homo sapiens) (UniProt Q8N568).
T1 sequence (whole entry): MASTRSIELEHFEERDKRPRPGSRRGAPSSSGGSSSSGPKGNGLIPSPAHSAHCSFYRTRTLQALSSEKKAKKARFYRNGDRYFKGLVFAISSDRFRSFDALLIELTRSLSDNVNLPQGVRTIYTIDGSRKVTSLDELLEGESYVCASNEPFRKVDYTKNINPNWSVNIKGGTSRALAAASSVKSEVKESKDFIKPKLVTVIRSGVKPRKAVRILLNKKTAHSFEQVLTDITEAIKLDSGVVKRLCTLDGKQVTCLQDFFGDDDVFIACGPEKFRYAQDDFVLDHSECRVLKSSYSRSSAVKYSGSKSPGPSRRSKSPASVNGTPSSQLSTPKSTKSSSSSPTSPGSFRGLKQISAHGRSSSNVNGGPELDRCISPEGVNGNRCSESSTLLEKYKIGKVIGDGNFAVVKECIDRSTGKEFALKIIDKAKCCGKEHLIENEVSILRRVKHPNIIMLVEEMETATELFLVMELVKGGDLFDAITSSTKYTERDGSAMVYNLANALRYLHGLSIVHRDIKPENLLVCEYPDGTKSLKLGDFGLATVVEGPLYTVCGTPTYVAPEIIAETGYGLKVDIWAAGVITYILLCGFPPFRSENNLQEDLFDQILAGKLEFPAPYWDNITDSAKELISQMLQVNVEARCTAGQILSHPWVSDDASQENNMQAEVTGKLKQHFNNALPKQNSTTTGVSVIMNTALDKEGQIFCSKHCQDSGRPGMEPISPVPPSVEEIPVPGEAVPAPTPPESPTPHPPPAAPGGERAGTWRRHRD
Particulars: at 0.1 µM.

The target in experiment [3] is T1, Serine/threonine-protein kinase DCLK2 (Homo sapiens). Particulars: at 1 µM.
Experiment [4] addresses MAP kinase-activated protein kinase 2 (Homo sapiens) (UniProt P49137). Particulars: at 0.1 µM.
Experiment [5] shares this target. The conditions noted are these: at 1 µM.
Experiment [6] has as its target MAP kinase-activated protein kinase 3 (Homo sapiens) (UniProt Q16644). Particulars: at 0.1 µM.
Experiment [7] has the same target. Particulars: at 1 µM.
Experiment [8] deals with Serine/threonine-protein kinase MARK1 (Homo sapiens) (UniProt Q9P0L2). The conditions noted are these: at 0.1 µM.
Chain of Serine/threonine-protein kinase MARK1 (Homo sapiens) (Q9P0L2 whole entry, looked up): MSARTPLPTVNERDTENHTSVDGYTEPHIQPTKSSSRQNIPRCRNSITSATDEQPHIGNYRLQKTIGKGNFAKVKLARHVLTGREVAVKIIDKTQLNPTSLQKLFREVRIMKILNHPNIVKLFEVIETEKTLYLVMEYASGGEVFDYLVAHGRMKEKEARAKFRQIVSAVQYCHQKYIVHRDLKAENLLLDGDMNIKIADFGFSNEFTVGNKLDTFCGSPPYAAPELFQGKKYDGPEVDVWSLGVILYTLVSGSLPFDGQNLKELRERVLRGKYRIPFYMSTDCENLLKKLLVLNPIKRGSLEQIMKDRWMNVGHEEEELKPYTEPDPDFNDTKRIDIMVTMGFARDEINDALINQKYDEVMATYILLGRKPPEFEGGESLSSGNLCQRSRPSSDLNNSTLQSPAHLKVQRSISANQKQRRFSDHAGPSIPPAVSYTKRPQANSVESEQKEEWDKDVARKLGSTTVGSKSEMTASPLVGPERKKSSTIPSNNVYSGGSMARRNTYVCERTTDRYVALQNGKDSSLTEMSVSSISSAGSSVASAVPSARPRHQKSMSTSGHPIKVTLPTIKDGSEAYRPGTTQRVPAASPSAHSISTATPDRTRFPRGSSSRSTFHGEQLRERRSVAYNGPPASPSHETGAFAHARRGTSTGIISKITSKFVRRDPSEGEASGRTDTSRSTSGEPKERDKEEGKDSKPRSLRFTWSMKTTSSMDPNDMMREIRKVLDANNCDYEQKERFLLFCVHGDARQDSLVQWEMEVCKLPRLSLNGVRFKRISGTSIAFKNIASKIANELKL
The target is the same in experiment [9]. Particulars: at 1 µM.
Experiment [10] concerns the target MAP/microtubule affinity-regulating kinase 3 (Homo sapiens) (UniProt P27448). Particulars: at 0.1 µM.
Experiment [11] shares this target. The conditions noted are these: at 1 µM.
In experiment [12] the target is T2, MAP/microtubule affinity-regulating kinase 4 (Homo sapiens) (UniProt Q96L34).
T2 sequence (whole entry): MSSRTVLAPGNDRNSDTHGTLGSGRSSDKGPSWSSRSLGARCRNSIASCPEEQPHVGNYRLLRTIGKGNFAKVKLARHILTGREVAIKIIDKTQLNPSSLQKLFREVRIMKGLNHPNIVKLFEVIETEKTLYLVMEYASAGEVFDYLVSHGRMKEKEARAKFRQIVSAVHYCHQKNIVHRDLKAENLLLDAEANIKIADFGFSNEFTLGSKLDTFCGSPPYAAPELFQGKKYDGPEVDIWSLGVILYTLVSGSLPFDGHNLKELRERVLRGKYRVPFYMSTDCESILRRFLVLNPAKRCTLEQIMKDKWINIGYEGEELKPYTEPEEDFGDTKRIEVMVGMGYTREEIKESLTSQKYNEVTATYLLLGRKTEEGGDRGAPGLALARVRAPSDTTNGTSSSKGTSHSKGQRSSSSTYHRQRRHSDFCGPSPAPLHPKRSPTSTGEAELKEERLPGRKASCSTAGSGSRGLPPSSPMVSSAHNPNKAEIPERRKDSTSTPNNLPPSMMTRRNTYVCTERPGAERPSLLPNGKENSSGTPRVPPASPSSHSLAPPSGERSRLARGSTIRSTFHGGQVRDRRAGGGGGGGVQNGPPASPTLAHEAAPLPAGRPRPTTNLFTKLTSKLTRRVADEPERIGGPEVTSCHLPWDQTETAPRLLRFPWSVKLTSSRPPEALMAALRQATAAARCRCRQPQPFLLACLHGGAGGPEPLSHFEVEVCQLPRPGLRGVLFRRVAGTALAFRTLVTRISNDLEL
Particulars: at 0.1 µM.

Experiment [13] deals with T2, MAP/microtubule affinity-regulating kinase 4 (Homo sapiens). Particulars: at 1 µM.
For experiment [14], the target named is Maternal embryonic leucine zipper kinase (Homo sapiens) (UniProt Q14680). The conditions noted are these: at 0.1 µM.
Experiment [15] has the same target. Particulars: at 1 µM.
The target of experiment [16] is MAP kinase-interacting serine/threonine-protein kinase 1 (Homo sapiens) (UniProt Q9BUB5). The conditions noted are these: at 0.1 µM.
Chain of MAP kinase-interacting serine/threonine-protein kinase 1 (Homo sapiens) (Q9BUB5 whole entry, looked up): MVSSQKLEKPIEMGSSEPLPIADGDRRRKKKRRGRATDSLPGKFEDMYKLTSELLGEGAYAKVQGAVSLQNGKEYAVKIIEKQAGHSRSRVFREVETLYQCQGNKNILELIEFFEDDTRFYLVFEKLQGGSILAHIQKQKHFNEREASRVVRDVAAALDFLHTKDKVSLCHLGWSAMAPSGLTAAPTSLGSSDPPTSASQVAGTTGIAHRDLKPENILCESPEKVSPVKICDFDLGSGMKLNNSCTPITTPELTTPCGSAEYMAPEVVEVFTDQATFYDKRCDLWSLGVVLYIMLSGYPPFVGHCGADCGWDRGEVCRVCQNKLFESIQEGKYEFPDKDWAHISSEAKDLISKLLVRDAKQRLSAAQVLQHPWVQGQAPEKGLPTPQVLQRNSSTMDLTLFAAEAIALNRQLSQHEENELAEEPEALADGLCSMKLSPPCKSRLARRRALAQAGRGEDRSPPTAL
The target is the same in experiment [17]. Particulars: at 1 µM.
Experiment [18] addresses MAP kinase-interacting serine/threonine-protein kinase 2 (Homo sapiens) (UniProt Q9HBH9). Particulars: at 0.1 µM.
Experiment [19] has the same target. The conditions noted are these: at 1 µM.
Experiment [20] concerns the target Serine/threonine-protein kinase MARK2 (Homo sapiens) (UniProt Q7KZI7). The conditions noted are these: at 0.1 µM.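 Further: mean percent inhibition of PAR-1Balpha kinase activity, reported from the GSK PKIS screen.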

Chain of MAP kinase-interacting serine/threonine-protein kinase 2 (Homo sapiens) (Q9HBH9 whole entry, looked up): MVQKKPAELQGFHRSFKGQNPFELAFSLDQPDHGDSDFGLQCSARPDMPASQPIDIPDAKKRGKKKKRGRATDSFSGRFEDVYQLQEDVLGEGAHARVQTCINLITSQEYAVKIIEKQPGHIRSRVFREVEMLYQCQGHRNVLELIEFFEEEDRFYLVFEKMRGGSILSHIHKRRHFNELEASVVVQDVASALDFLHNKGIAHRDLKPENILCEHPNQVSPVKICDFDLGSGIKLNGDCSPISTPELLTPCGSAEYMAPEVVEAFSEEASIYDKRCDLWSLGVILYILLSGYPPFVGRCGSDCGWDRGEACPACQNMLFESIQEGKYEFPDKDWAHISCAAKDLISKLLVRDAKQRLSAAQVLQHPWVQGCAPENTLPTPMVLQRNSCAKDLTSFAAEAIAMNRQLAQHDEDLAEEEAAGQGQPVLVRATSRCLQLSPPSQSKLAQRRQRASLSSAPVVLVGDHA
Chain of Death-associated protein kinase 1 (Homo sapiens) (P53355 whole entry, looked up): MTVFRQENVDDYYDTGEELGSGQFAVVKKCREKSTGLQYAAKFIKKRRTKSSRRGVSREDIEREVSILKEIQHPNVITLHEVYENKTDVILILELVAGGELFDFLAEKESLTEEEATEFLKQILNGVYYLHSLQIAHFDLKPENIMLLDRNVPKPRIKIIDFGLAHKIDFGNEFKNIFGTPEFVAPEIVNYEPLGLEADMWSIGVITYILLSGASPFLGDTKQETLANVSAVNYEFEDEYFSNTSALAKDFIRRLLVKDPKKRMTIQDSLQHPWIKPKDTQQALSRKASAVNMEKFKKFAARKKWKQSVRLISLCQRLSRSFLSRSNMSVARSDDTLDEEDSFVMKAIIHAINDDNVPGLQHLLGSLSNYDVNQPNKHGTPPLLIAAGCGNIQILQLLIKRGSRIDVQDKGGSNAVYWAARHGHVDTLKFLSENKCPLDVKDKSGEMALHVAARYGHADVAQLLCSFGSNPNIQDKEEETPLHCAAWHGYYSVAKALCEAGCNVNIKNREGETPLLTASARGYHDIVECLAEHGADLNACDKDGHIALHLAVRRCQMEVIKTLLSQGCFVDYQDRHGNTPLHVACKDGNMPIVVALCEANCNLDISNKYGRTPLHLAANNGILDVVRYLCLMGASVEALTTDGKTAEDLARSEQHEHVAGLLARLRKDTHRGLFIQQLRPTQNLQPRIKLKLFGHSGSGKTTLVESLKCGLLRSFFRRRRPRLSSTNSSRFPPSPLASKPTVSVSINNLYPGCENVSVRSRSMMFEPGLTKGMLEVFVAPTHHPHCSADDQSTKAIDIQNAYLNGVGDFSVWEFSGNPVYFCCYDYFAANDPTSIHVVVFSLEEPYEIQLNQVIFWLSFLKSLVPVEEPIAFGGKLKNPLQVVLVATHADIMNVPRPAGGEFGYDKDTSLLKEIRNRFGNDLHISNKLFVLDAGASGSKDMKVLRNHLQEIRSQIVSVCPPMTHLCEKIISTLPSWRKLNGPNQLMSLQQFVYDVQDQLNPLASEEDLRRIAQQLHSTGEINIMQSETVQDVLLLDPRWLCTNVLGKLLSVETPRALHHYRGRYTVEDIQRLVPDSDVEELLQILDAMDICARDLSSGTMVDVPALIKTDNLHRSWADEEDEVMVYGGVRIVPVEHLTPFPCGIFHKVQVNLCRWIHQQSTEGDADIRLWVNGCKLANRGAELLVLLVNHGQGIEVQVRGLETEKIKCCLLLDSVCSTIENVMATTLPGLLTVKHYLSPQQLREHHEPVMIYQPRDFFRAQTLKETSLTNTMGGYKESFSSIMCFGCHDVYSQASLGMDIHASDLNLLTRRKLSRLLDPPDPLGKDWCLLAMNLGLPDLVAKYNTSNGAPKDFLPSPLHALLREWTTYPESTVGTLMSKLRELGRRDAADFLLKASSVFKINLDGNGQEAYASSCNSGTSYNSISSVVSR
Chain of MAP kinase-activated protein kinase 3 (Homo sapiens) (Q16644 whole entry, looked up): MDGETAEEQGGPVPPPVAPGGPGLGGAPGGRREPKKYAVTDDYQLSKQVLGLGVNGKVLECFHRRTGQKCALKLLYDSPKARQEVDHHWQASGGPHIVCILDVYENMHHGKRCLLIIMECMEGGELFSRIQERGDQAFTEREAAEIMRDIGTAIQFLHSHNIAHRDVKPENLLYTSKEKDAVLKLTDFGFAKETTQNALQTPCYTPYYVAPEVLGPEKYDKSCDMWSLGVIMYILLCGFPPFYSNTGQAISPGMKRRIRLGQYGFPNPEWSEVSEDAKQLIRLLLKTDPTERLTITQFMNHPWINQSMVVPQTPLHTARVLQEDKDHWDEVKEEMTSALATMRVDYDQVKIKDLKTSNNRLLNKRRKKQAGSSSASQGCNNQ
Chain of MAP/microtubule affinity-regulating kinase 3 (Homo sapiens) (P27448 whole entry, looked up): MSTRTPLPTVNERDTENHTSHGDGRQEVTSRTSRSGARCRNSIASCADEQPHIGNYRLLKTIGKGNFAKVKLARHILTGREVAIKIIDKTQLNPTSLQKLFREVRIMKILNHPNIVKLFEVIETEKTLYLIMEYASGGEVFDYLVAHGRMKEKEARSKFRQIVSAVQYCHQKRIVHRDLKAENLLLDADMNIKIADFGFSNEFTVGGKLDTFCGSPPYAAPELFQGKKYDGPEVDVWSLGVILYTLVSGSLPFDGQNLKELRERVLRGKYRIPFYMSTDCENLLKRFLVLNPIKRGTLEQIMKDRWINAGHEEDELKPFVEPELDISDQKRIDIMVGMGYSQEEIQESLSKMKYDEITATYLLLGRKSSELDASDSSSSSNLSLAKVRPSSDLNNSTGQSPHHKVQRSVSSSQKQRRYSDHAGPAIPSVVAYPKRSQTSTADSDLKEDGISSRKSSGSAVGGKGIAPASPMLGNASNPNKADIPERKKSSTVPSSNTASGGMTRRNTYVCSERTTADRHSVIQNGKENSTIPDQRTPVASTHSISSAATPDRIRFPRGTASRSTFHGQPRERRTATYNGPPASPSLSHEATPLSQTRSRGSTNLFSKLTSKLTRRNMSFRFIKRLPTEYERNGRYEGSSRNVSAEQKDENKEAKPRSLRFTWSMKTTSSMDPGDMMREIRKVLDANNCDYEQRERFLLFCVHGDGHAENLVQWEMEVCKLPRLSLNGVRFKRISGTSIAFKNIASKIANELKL
Chain of MAP kinase-activated protein kinase 2 (Homo sapiens) (P49137 whole entry, looked up): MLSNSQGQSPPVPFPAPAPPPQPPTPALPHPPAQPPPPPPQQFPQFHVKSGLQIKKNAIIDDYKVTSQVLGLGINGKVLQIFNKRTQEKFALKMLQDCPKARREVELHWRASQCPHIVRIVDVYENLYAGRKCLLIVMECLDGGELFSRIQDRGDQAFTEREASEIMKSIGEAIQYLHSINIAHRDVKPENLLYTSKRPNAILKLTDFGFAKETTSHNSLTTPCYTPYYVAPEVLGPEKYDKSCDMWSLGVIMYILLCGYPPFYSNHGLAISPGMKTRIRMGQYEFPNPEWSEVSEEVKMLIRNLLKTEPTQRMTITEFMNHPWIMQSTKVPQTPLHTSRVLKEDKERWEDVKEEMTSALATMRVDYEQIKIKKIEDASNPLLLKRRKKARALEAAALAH

`O=C(NCC1CC1)c1ccc(-c2cccc(C(=O)NC3CC3)c2)cc1`: the inhibition is 3.86% in [1]; 1.31% in experiment [2]; -0.41% in [3]; 0.95% in experiment [4]; 1.17% in experiment [5]; 2% in experiment [6]. The inhibition came out at 3.94% in experiment [7]; 2.23% in [8]; 1.62% in [9]; 4.12% in [10]; 6.77% in [11]; 0.89% in [12]. The inhibition was 0.47% in [13]; 1.66% in experiment [14]; 0.83% in [15]; 1.09% in [16]; 0.19% in [17]; -1.06% in experiment [18]. The values for the inhibition in experiment [19] and in experiment [20] were 0.04% and 0.08%, respectively.
Turning to `Cc1ccc(C(=O)NC(C)C)cc1-c1ccc(C(=O)NCC2CC2)cc1`, the inhibition in experiment [1] was -2.3%; in experiment [2], -3.07%; in experiment [3], -1.07%; in experiment [4] it was -1.44%; in [5], -1.8%; in [6], 0.42%. Besides, the inhibition in [7] was 9.15%; in experiment [8] it was 0.27%; in [9], 0.65%; in [10] it was 0.19%; in experiment [11], -0.42%; in experiment [12] it was 1.15%. For the same compound, the inhibition was 0.5% in [13]; -2.85% in experiment [14]; -2.99% in experiment [15]; -1.07% in experiment [16]; -0.97% in experiment [17]; -0.04% in experiment [18]. Moreover, the inhibition in [19] worked out at 1.12%; in [20], 0.38%.
In the case of `COc1ccc2cc(-c3c(-c4ccncc4)nc(-c4ccc([S+](C)[O-])cc4C)n3C)ccc2c1` (stereo not given), the inhibition is -9.4% in [1]; -1.12% in experiment [2]; 5.6% in [3]; -3.43% in experiment [4]; -3.96% in [5]; -6.68% in experiment [6]. In addition, the inhibition is -5.38% in experiment [7]; -1.01% in experiment [8]; -1.81% in experiment [9]; 0.61% in [10]; -1.9% in experiment [11]; -0.17% in experiment [12]. In addition, the inhibition in experiment [13] was -0.24%; in experiment [14], 0.29%; in [15], 0.51%; in experiment [16], 5.22%; in experiment [17], 10%; in experiment [18], 0.98%. Moreover, the inhibition was 3.96% in experiment [19] and -1.24% in experiment [20].
For `O=C1Nc2ccccc2/C1=C/Nc1ccc(-n2cncn2)cc1`, the inhibition in experiment [1] is 7.29%; in experiment [2] it was 1.71%; in experiment [3], -2.02%; in [4] it was 2.96%; in experiment [5] it was 2.54%; in experiment [6], 3.98%. Further, the inhibition in experiment [7] was determined as 3.15%; in experiment [8] it was 5.86%; in experiment [9], 25.4%; in experiment [10], 3.28%; in experiment [11], 36.4%; in experiment [12], 3.35%. The inhibition in [13] turned out to be 17.9%; in experiment [14], 6.89%; in experiment [15], 25.8%; in [16], 7.6%; in experiment [17] it was 14.8%; in experiment [18], 2.4%. In addition, the inhibition in [19] was found to be 8.07%; in experiment [20], 1.47%.
As to `COc1cc2ncn(-c3cc(OCc4cccs4)c(C(N)=O)s3)c2cc1OC`, the inhibition in experiment [1] is -2.56%; in experiment [2] it was -9.99%; in experiment [3], -0.46%; in experiment [4] it was 0.78%; in [5], 1.78%; in experiment [6], 1.75%. In addition, the inhibition is 2.97% in experiment [7]; 2.63% in [8]; 15.8% in experiment [9]; 3.86% in [10]; 20.3% in [11]; 2.12% in [12]. Also, the inhibition was 9.4% in experiment [13]; 2.35% in experiment [14]; 4.91% in experiment [15]; 3.56% in experiment [16]; 14.7% in experiment [17]; 3.17% in experiment [18]. The inhibition in experiment [19] turned out to be 13%; in [20], 1.68%.

Broadly, the inhibition is the relative decrease from the control value, in per cent.
